# The campaign covered roughly 65,000 compounds. About 2,100 (3.2%) showed an effect of 50% or more. The median lay at about -52%. Only a selection was taken, and strong results are over-represented in it overall.
# Test system: Plasmodium falciparum
# Assay: Screen against P. falciparum Asexual Blood Stage (ABS), at 5uM
# Format: functional, Dd2
# Conditions: tested at 5 uM
row,Compound,INHIBITION [%]
1,O=C(C[C@@H]1COC[C@H]2CN(CC3CC3)C[C@@H]12)NCc1cccnc1,-75.7
2,CN1CC[C@H]2[C@H](C[C@@H](CN3CCCC3)N2c2nccs2)C1,73.7
3,c1cncc(N2CCOCC3(CN(Cc4cccs4)CCO3)C2)c1 (stereo unspecified),-41
4,CCN1CCC2(CC1)CC(Nc1ncccn1)CO2 (stereo unspecified),-11
5,O=C(C1CCOC1)N1CCC2(CCCNC2)CC1 (stereo unspecified),0.28
6,CN1CCN(S(=O)(=O)c2cccc(F)c2)Cc2cccnc21,-37.8
7,O=C(CC1CCCC1)N1C[C@@H]2C[C@@H]1CN2,-57.9
8,CCc1ccccc1OCCN(C)C(=O)CN1CCCC1,75.4
9,O=C(Cc1cccs1)N1C[C@@H]2OCCN(CC3CCCC3)[C@@H]2C1,-96.4
10,Cc1cccc(CNC2CCN(CCc3ccncc3)CC2)c1C,76.3
11,OC(CNCc1ccccc1C(F)(F)F)c1ccccc1 (stereo unspecified),82.4
12,O=C1[C@H]2CN(Cc3ccncc3)C[C@H]2CN1c1cncnc1,-49.7
13,Clc1ccccc1C1(c2ccnc(-c3ccncc3)n2)CCNCC1,83.6
14,Cc1csc(CN2CC[C@H]3C[C@H](C)O[C@@H]3C2)n1,-59.9
15,Cc1nc(CN2CCCC2c2noc(C3CC3)n2)nc2ccccc12 (stereo unspecified),78.7
16,CC(NC(=O)CN1CCCC1=O)c1ccc(Cl)s1 (stereo unspecified),-3.71
17,CC(C)NC(=O)NC[C@H]1C[C@@H]2CCN1C[C@@H]2CN(C)c1ccccc1,-37.9
18,CCn1cc(C2=CCN(CCCOc3ccccc3)CC2)cn1,82
19,O=C(c1cc(-n2cnnn2)ccc1Cl)N1CCC2(CC1)OCCO2,-29.7
20,O=C(c1cnn2c1OCCC2)N1CCC2(CC1)OCCO2,-54.5
21,O=C(N[C@@H]1CN[C@H]2CCCO[C@H]21)c1cccnc1,-128
22,O=C(CCc1ccsc1)N1CCC(C(=O)O)(c2ccccc2)CC1,-103
23,Cn1cc(CN2CCCC(CCc3ccc(F)c(F)c3)C2)cn1 (stereo unspecified),71.2
24,COc1cccc(Cn2cc(C3=CCN(CC(=O)N(C)C)CC3)cn2)c1,-27.6
25,Cc1cccc(CN2CCO[C@H]3[C@H](Oc4ccccn4)CC[C@@H]32)n1,-7.66
26,Cc1ccc(CN2C[C@@H]3CCN(Cc4cccnc4)C(=O)[C@H]3C2)s1,-93.5

row,Compound,INHIBITION [%]
1,CC(C)N1CC[C@@H]2OC[C@H](C(=O)Nc3cccnc3)C[C@@H]2C1,-33.5
2,CC(Cn1cccn1)NCc1ccc(Cl)s1 (stereo unspecified),-30.2
3,CN(Cc1cc(F)cc2cccnc12)CC1CCN(CCO)CC1,84.7
4,CCN1CCC2(CC1)CN(CCO)c1ccccc12,-30.2
5,NC(Cc1nc(-c2ccccc2)no1)c1ccccc1 (stereo unspecified),-253
6,O=C(NCC1CCC2(CCNCC2)O1)C1CC1 (stereo unspecified),47.7
7,COc1ccc(CN2CCNC(=O)CC2)cc1SC(F)(F)F,74.5
8,Clc1cccc2c3c([nH]c12)CCN(Cc1cc2n(n1)CCNC2)C3,79.1
9,CCS(=O)(=O)N1CCc2c(COCCN(C)C)cncc2C1,-62.2
10,Cc1cc(CN2C[C@@H]3CCCO[C@@H]3[C@H](N(C)C(C)C)C2)no1,-18.2
11,CCOc1ccc(Br)cc1C1CCCN1 (stereo unspecified),72.9
12,CCCc1nc2c(c(C)c(C)n2CCN(C)C)c(N)c1CC,89.9
13,CC(Cn1cccn1)NCc1cccc(C#N)c1 (stereo unspecified),-46.4
14,CN1CCCCC1c1ncc2c(n1)CCN(Cc1ccc(F)cc1)C2 (stereo unspecified),86.4
15,CC[C@H](C)[C@@H](CO)NC(C)Cc1ccc(F)cc1 (stereo partly specified),41.2
16,COCC(=O)N1C[C@@H]2OCCN(Cc3c(C)noc3C)[C@@H]2C1,-93.2
17,Cc1ccc(Oc2cc(F)ccc2O[C@@H]2CCC[C@@H](N)[C@H]2O)cc1,91.1
18,COCCN1CCN(S(=O)(=O)C2CC2)Cc2cccnc21,-40.8
19,COc1ccc(CC(=O)N2CCC[C@@H](N)[C@@H]2c2ccccc2F)cc1,80.9
20,Cc1ccccc1CC(=O)N1C[C@@H](O)[C@H](N2CCC(F)(F)CC2)C1,-76.9
21,Cc1cnc(N2CCC3(CC2)CN(Cc2cccs2)CCO3)nc1,-35.2
22,CCN1C[C@@H]2CN(Cc3cccs3)C[C@@H]2C1=O,37.6
23,CN(C)[C@@H]1CCN(c2ncc(F)cn2)[C@H]1Cc1ccccc1,89
24,Cc1ccc2c(n1)N(CC(C)C)CCN(S(C)(=O)=O)C2,-82.4
25,CNC(=O)c1ccc2c(c1)C1(CCN(CCOC)CC1)C(=O)N2,-12.8
26,CN1CCn2c(-c3ccccc3)cnc2C12CCN(CC1CC1)CC2,80.9

row,Compound,INHIBITION [%]
1,Cc1n[nH]c2c1C(c1ccc(F)cc1)SCC(=O)N2 (stereo unspecified),-4.37
2,Cc1n[nH]c2c1C(c1ccc(Cl)cc1)SCC(=O)N2 (stereo unspecified),-12.6
3,O=C1CC2(CCN(Cc3ccc(Cl)s3)C2)C(=O)N1 (stereo unspecified),-155
4,Cc1ccc2[nH]c(C3CCN(C)CC3)nc2c1,-40.2
5,Cc1noc(C)c1CN1C[C@@H]2CCCO[C@@H]2[C@H](NS(C)(=O)=O)C1,-59.8
6,Cc1cc(-c2cnc(N3CCCC3)nc2C(C)C)on1,10.2
7,O=C(c1cc2cc(F)ccc2[nH]1)N1CCC(Nc2ccc(F)cc2)CC1,-1.01
8,Cc1cn2c(n1)C(CNCc1ccc(C)s1)CCC2 (stereo unspecified),91.1
9,Cc1n[nH]c2c1C(c1cnn(C)c1)SCC(=O)N2 (stereo unspecified),-51.7
10,NC(=O)C1(Cc2ccc(-c3ccccc3)cc2)CCNC1 (stereo unspecified),92.7
11,CN(C)c1nc2c(c(NCc3cc(O)ncn3)n1)CCCC2,89.4
12,Cc1ccc(C(=O)N2C[C@@H]3CCN(C(C)C)C[C@@H]3C2)cn1,-25
13,CC(C)NC(=O)CN1CCSC2(CCCCC2)C1,-66.6
14,CCN(C)C[C@@H]1CN(S(=O)(=O)c2cccc(Cl)c2)C[C@@H]1CO,75.3
15,O=C(N[C@@H]1CN[C@H]2CCCO[C@H]21)c1cnccn1,-120
16,CCc1nnc(NC(=O)CCN2CC=C(c3cnn(C)c3)CC2)s1,-25.3
17,Cc1noc(C)c1CN1CCOC2(CCCN(c3nncs3)C2)C1 (stereo unspecified),-103
18,c1cnc(N2CCOC3(COCCN(Cc4cc[nH]n4)C3)C2)nc1 (stereo unspecified),-27.9
19,Cc1cccc(CN2C[C@@H](NC(=O)C3CCC3)[C@H]3COC[C@H]32)n1,-50.1
20,CCN1C[C@H]2[C@@H](C1)N(C(=O)Cc1ccsc1)CC[C@H]2OC,-31.1
21,Cc1ncc2c(n1)CCCC2NC(=O)c1cnn(Cc2ccccc2)c1 (stereo unspecified),-115
22,Cc1cc(CN2C[C@@H]3CN(Cc4ccsc4)CCO[C@@H]3C2)no1,-101
23,O=C(NCc1cccnc1)C1=NOC2(CCCN(CCO)C2)C1 (stereo unspecified),-58.4
24,CC(C)NC(=O)[C@H]1C[C@@H]2[C@@H](C1)OCCN2Cc1cccnc1,-95.4
25,CC(NCC1(N(C)C)CCOCC1)c1ccc(Cl)cc1 (stereo unspecified),74.6
26,OC(COCc1ccc(Cl)cc1)CN1CCC(c2ccn[nH]2)CC1 (stereo unspecified),70.9

row,Compound,INHIBITION [%]
1,CC(=O)N1C[C@@H]2CN(Cc3cccnc3)CCO[C@@H]2C1,-51.9
2,CNS(=O)(=O)CC(=O)NC(C)Cc1ccc(Br)cc1 (stereo unspecified),-89.6
3,CC[C@H]1CN2CC[C@H]1C[C@@H]2CNC(=O)Nc1cccc(C#N)c1,-82.6
4,Cn1cnc(S(=O)(=O)N2C[C@H]3CN(Cc4cccnc4)C[C@H]3C2)c1,-85.8
5,N#Cc1ccc(C(=O)NS(=O)(=O)c2ccc(C#N)c(Cl)c2)cc1,-1
6,c1ccc(CN2CCN3C[C@H](Oc4cncnc4)C[C@H]3C2)nc1,-102
7,Cc1noc(C)c1CN1C[C@@H]2OCCN(Cc3cnn(C)c3)[C@@H]2C1,-2.02
8,CCOc1cccc(CN2CCCC(Nc3ccc(F)cc3)C2)c1O (stereo unspecified),86.3
9,CN(C)c1nccc(N2CCO[C@H]3CN(Cc4ccco4)C[C@H]32)n1,-22
10,CN(Cc1ncc(C(C)(C)C)o1)CC1CCCN1c1cccnn1 (stereo unspecified),80.7
11,CNC(=O)[C@@]12CCCN(c3ncccn3)[C@@H]1CN(C)C2,-69.8
12,c1cnc(N2CC3(CCN(Cc4ccncc4)C3)C2)nc1,-104
13,CN(C)[C@@H]1CCN(C(=O)Cc2cccs2)[C@H]1Cc1ccncc1,-51.7
14,CN(C[C@H]1CN2CC[C@H]1C[C@@H]2CNC(=O)c1ccco1)c1ccccc1,71.2
15,CSC1(CNC(=O)NC(C)Cc2cccc(F)c2)CCOCC1 (stereo unspecified),-25.5
16,Cn1cc(C2=CCN(CCC(=O)NCc3ccc(Cl)cc3)CC2)cn1,5
17,CC(C)(C)CNCC1(O)CCCN(Cc2ccccc2F)C1=O (stereo unspecified),84.5
18,Cc1ccccc1-n1cc(C2=CCN(CCn3cc[nH]c3=O)CC2)cn1,-111
19,Cc1cccc(NC(=O)N2CCC(CO)(Nc3ccccc3)CC2)c1,-38.235
20,CCc1[nH]c(C2(N)CCCCC2)nc(=O)c1C,-30.6
21,COCC1CC2(CCN(Cc3ccncc3)CC2)CN1C(C)C (stereo unspecified),-68
22,CCOc1ccccc1CNCC1CCN(CC(C)O)CC1 (stereo unspecified),75.9
23,CCOC(=O)N1CCC2(CCNC2)C1 (stereo unspecified),-85.4
